m5-HT2A agonist: agonists of mouse serotonin 5-HT2A receptor (HTR2A). P35363. CHO-K1 mHTR2A beta-arrestin complementation, luminescence; percent of 30 µM serotonin response. activation, % at 7.6 µM. 360,000 tested, 0.66% active. AID 624169;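 active means activation above a run cutoff, the mean activation of all tested compounds plus 3 SD, cut at about 14% in these data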
HTR5A inv ctr: HTR5A inverse agonism, opioid heterodimer counter-screen. HTR5A cell line, luminescence. inhibition, % at 9.3 µM. 340,000 tested, 0.083% active; in the data active means inhibition mostly above about 23%, no sharp cut-off; inactive means mostly below about 18%
OPRM1-OPRD1 inv: inverse agonists of human mu-delta opioid receptor heterodimerization; cell-based MOR-DOR heterodimer luminescence, inverse agonism; inhibition, % at 9.3 µM; P35372+P41143; 340,000 tested, 0.21% active; AID 504357; in the data active means inhibition above about 22%, passing the limit was not always enough
Target sequence (P35372 whole entry, looked up): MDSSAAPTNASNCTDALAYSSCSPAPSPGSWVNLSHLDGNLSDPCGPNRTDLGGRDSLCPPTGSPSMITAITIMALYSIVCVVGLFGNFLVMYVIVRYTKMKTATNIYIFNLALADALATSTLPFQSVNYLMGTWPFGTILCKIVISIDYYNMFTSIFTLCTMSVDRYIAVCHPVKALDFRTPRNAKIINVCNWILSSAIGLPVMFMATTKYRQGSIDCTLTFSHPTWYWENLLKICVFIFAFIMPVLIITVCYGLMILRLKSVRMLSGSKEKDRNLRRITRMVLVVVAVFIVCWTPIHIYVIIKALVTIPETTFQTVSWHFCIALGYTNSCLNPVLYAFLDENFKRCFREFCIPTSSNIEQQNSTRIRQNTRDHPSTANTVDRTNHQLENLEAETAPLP
Target sequence (P41143 whole entry, looked up): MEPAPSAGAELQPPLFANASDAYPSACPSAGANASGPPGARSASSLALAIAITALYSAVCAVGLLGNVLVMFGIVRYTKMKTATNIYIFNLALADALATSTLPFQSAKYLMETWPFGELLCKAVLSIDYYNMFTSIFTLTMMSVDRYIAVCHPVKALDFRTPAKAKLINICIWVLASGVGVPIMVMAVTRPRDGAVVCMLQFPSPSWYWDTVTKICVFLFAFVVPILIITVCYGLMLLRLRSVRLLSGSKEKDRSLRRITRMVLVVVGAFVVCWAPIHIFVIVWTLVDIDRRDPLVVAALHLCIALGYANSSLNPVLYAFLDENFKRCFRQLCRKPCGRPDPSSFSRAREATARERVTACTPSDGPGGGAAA
HGIII-sPLA2 inh: Inhibits HGIII-sPLA2 liposome hydrolysis, primary screen. Q9NZ20. QFRET BODIPY PC-A2 liposome hydrolysis, fluorescence. inhibition, % at 12.2 µM. 370,000 tested, 0.56% active;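 active means inhibition above mean plus 3 SD of compounds lying within the high and low control bounds, cut at about 19% in these data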
HTR5A ag: activates human HTR5A in OPRM1-OPRD1 agonist counter-screen; P47898; HTR5A agonist assay, luminescence, cell-based; activation, % at 9.3 µM; 340,000 tested, 0.61% active; AID 504692; in the data active means activation mostly above about 9.5%, no sharp cut-off; inactive means mostly below about 7.6%
MOR-DOR ag: OPRM1-OPRD1 heterodimerization agonism; P35372+P41143; cells, luminescence; activation, % at 9.3 µM; 340,000 tested, 0.3% active; AID 504326; in the data active means activation above about 18%
sPLA2 confirm: human GIII-sPLA2 inhibition, confirmation. recombinant hGIII-sPLA2, BODIPY PC-A2 QFRET fluorescence. shares compounds with HGIII-sPLA2 inh. inhibition, % at 12.2 µM. 2,000 tested, 34% active;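 active means mean inhibition across triplicates above the hit cutoff set in the earlier primary screen, cut at about 19% in these data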
535nm interf: 535nm fluorescence interference, HGIII-sPLA2 counter-screen. AID 743282. BODIPY FL product fluorescence interference, QFRET. inhibition, % at 12.2 µM. shares compounds with HGIII-sPLA2 inh. 2,000 tested, 8.5% active;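 active means average inhibition above the solvent-only control mean plus 3 SD, cut at about 6% in these data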
BODIPY interf DR: interferes with 535nm fluorescence in dose response counter-screen. BODIPY FL product fluorescence interference, cell-free. 240 tested, under 10 active. IC50, µM. shares compounds with HGIII-sPLA2 inh;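 active means IC50 at or below 10 µM; inactive means IC50 above 10 µM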
Numbers stand for hits; . = inactive; / = no result shown. Sampled rows, rich in hits. Any-hit rate of the full collection: about 2.2%.

SMILES | m5-HT2A agonist | HTR5A inv ctr | OPRM1-OPRD1 inv | HGIII-sPLA2 inh | HTR5A ag | MOR-DOR ag | sPLA2 confirm | 535nm interf | others
CC1CCN(CC(=O)Nc2cc(C(F)(F)F)ccc2Cl)CC1 | . | . | . | 21 | . | . | . | .
c1cc(-c2nnc3n2N=C(c2ccc4c(c2)OCO4)CS3)ccn1 | / | / | / | 22 | / | / | . | .
C[C@H](CO)N1C[C@H](C)[C@@H](CN(C)S(=O)(=O)c2cn(C)cn2)Oc2ccc(NC(=O)C3CCCCC3)cc2C1=O | . | . | . | 21 | . | . | . | .
CCCCNC(=S)NNC(=O)c1nn(C)cc1Cl | . | . | . | 23 | . | . | 27 | .
CC(C)c1cc(C(=O)NCc2ccc(F)cc2)c(N)s1 | . | / | / | 21 | / | / | 24 | .
O=C(OCc1ccc(F)cc1)c1ccc2c(c1)-c1ccccc1C2=O | . | . | . | . | . | . | / | /
COC(=O)[C@]1(Cc2ccccc2)NC=C(C(=O)c2ccccc2)[C@@H]1c1cccs1 | / | / | / | . | / | / | / | /
CCCCCN1CCCCC(NC(=O)c2cccc(C(F)(F)F)c2)C1=O (stereo not given) | / | / | / | . | / | / | / | /
CCn1c(-c2nn(-c3ccccc3)ccc2=O)n[nH]c1=S | . | . | . | 24 | . | . | . | .
Cc1cccc(NC(=O)c2cc(S(=O)(=O)N3CCc4ccccc43)cn2C)c1C | . | . | . | . | . | . | / | /
O=c1c2ccccc2n(Cc2ccco2)n1[C@@H](Cc1ccccc1)Cn1cc(-c2ccc(-c3ccccc3)cc2)nn1 | / | / | / | . | / | / | / | /
Cc1ccc(NC(=O)COC(=O)C2CC2)cc1Cl | . | . | . | . | . | . | / | /
CCCCn1c(-c2csc(C(C)C)c2)n[nH]c1=S | . | . | . | . | . | . | / | /
COC(=O)C1=C(C)N(Cc2ccccc2C(F)(F)F)C(=NCc2ccc3c(c2)OCO3)NC1c1ccccc1C(F)(F)F (stereo not given) | / | / | / | . | / | / | / | /
NC(Cc1ccc(C(F)(F)F)cc1)c1csc(Nc2nncc3ccccc23)n1 (stereo not given) | . | / | / | 21 | / | / | . | .
CCN(CC)CC(=O)Nc1cccc2c1C(=O)c1ccccc1C2=O | . | . | . | . | . | . | / | /
CC(C)CNC(=O)OCc1cn(Cc2c(F)cccc2F)nn1 | / | / | / | . | / | / | / | /
COC(=O)C1CN(CCc2ccccc2)CCS(=O)(=O)N1Cc1ccccc1F (stereo not given) | / | / | / | . | / | / | / | /
Cc1ccn2c(Nc3ccccc3C)c(-c3ccccn3)nc2c1 | . | . | . | 21 | . | . | 30 | . | BODIPY interf DR=.
O=C(N/N=C/c1ccc(Br)cc1)c1ccc(NC(=O)c2ccccc2)cc1 | . | . | . | . | . | . | / | /
NC(N)=NC(=S)Nc1ccc(Cl)cc1 | . | . | . | 21 | . | . | . | .
C[C@@H]1CCN(C2CC2)S(=O)(=O)c2ccc(N3CCC[C@H]3C)cc2O1 | / | / | / | . | / | / | / | /
O=C(NNC(=O)c1cc2ccccc2cc1O)Nc1ccc(Br)cc1 | . | . | . | 31 | . | . | 31 | 6.2
CCN(CC)CCn1c(-c2ccccc2)nc(=S)c2c1CC(C)(C)OC2 | . | . | . | 21 | . | . | . | .
CC1CCCCC1N(C(=O)c1cc(C2CC2)on1)C1CCCCC1 (stereo not given) | / | / | / | . | / | / | / | /
SMILES | m5-HT2A agonist | HTR5A inv ctr | OPRM1-OPRD1 inv | HGIII-sPLA2 inh | HTR5A ag | MOR-DOR ag | sPLA2 confirm | 535nm interf | others
CC(C)CC(C(=O)N1CCc2ccccc2C1)N1C(=O)c2ccccc2C1=O (stereo not given) | . | . | . | . | . | . | / | /
COc1ccc(C)cc1NC(=O)NNC(=O)c1cc2ccccc2cc1O | . | . | . | . | . | . | / | /
S=C1SC2(CCCCCC2)NC2=C1CCCCC2 | . | / | / | 19 | / | / | 25 | .
C/C(=N/NC(=O)c1ccc2c(c1)OCCO2)c1ccc([N+](=O)[O-])cc1 | . | . | . | 23 | . | . | . | .
CCCn1c(C(C)C)n[nH]c1=S | . | . | . | 26 | . | . | . | .
CC(C)(C)c1ccc(C(=O)NCCC(=O)N2CCCC2)cc1 | . | . | . | . | . | . | / | /
CC(=O)Nc1ccc(OCC(C)CN2CCC(C(O)(c3ccccc3)c3ccccc3)CC2)cc1 (stereo not given) | / | / | / | . | / | / | / | /
CCN(c1ccc(C)c(C)c1)S(=O)(=O)c1ccc2c(c1)CCN2C(=O)CCC(=O)O | . | . | . | . | . | . | / | /
Cc1ccc(N=Nc2ccc3ccccc3c2O)cc1 | . | . | . | 20 | . | . | 30 | 8.3
Oc1ccc(Br)cc1/C=N/NC(=S)NCCc1ccccc1 | . | . | . | 26 | . | . | 24 | .
Clc1ccc2c(c1)Nc1ccccc1CC2 | . | . | . | 22 | . | . | . | 8.2
O=C1C2CC=CCC2C(=O)N1Nc1ccccc1 (stereo not given) | . | . | . | . | . | . | / | /
CP(C)(=O)CCP(=O)(c1ccccc1)c1ccccc1 | . | . | . | 19.4 | . | . | . | .
CCOc1ccccc1C(=O)NN1C(=O)C2CCCCC2C1=O (stereo not given) | . | . | . | 22 | . | . | . | .
S=c1[nH]nc(-c2ccc(Cl)cc2)n1-c1ccc2c(c1)OCCO2 | . | . | . | 21 | . | . | 32 | . | BODIPY interf DR=.
CCC(C(=O)OCCOCCN(CC)CC)c1ccccc1 (stereo not given) | . | / | / | 20.3 | / | / | . | .
O=C(CNc1ccc2ccccc2c1)N/N=C/c1ccncc1 | . | . | . | 20 | . | . | . | .
Cc1ccc(O)c(N=Nc2nccs2)c1 | . | . | . | 25 | . | . | . | 9.9
COc1cc(CNCc2cccs2)ccc1OCc1ccccc1 | . | . | . | . | . | . | / | /
CC(C)(C)S(=O)N1C[C@@H]2CC(=O)C(c3ccccc3)=C2[C@H]1CCO (stereo not given in full) | / | / | / | . | / | / | / | /
CCCCCC[C@H](CC)CN(C(=O)Oc1ccccc1)c1ccccc1 | / | / | / | . | / | / | / | /
NC(=O)c1sc2nc3c(c(-c4ccco4)c2c1N)CCCC3 | . | . | . | 20 | . | . | . | .
CCN=C1NC(c2ccc(C(F)(F)F)cc2)C(C(=O)OC)=C(C)N1Cc1ccccc1C(F)(F)F (stereo not given) | / | / | / | . | / | / | / | /

Bioassay records (PubChem)
